Drawing on PubChem BioAssay (NCATS), this text covers Potency for 40 compounds.

Inconclusive results are not listed. A call without a number means that no potency is given here. Activity calls are given as the source filed them. Calls follow the shape of the dose curve; as a rule, active = well fitted inhibition curve with a large enough effect; inconclusive = small, poorly fitted or top-dose-only effect; inactive = no such curve, though single readings can be large or run the other way.
Potency is read from the fitted curve at half-maximal effect.

Sequence of RecQ-like DNA helicase BLM (Homo sapiens) (P54132 whole entry, looked up): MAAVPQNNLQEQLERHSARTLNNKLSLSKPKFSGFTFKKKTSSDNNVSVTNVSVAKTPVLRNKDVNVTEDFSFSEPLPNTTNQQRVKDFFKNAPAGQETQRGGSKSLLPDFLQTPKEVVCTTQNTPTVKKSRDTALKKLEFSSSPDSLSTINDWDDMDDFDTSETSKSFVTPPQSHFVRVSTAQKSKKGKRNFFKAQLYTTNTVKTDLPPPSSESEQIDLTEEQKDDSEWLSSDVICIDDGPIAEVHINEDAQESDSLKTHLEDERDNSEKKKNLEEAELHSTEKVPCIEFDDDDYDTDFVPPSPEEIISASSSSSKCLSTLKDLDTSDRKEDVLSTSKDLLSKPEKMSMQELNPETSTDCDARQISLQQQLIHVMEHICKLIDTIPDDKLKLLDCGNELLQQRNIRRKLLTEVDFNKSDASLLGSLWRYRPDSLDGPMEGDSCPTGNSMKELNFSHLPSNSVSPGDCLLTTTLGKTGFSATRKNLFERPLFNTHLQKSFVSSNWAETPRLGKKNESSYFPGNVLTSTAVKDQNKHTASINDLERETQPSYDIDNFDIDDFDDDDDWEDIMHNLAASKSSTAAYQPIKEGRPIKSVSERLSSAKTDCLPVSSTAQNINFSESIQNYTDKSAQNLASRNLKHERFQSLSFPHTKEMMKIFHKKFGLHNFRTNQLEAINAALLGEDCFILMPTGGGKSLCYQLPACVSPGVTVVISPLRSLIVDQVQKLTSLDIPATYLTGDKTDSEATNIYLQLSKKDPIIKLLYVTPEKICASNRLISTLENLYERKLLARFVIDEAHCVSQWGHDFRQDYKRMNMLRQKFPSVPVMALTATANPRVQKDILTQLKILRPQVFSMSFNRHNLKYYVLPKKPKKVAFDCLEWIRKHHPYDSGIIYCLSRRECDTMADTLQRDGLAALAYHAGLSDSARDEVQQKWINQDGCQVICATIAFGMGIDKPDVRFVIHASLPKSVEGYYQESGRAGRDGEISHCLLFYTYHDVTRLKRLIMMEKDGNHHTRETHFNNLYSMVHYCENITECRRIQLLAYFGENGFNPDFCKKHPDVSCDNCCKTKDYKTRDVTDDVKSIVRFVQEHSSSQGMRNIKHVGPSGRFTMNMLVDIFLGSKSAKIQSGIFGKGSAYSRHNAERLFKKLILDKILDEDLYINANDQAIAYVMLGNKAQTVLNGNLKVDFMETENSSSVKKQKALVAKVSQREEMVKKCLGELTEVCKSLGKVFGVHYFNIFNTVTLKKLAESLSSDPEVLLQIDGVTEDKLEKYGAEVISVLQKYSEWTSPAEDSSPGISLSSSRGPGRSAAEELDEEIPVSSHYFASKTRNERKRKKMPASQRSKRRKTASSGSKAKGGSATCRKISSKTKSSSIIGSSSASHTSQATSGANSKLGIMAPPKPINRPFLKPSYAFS

This test concerns the target RecQ-like DNA helicase BLM (Homo sapiens) (UniProt P54132). In words: qHTS Validation Assay for Inhibitors of Bloom's syndrome helicase (BLM) (AID 2364). The following applies: BLM helicase DNA unwinding, fluorescence, in vitro; series mostly up to 57.1 µM. The text has this: Survival of cells and the faithful propagation of the genome depend on elaborate mechanisms of detecting and repairing DNA damage. Treatment of advanced cancer relies on radiation therapy or chemotherapy, which kill cancer cells by causing extensive DNA damage. It is often found, that cancer cells develop resistance to therapy through enhanced activity of DNA repair functions; this has led to an increased interest in developing drugs that interfere with DNA repair, which could sensitize cancer cells to conventional therapy.
This validation qHTS assay pertains to human BLM, which is important in resolving abnormal DNA structures formed during replication or homologous recombination. Shutting down the expression of BLM leads to chromosomal instability and higher radiation sensitivity in cultured cells.
The validation assay was a fluorescence quenching based kinetic qHTS for BLM Helicase DNA unwinding. The activity was measured as ATP-dependent separation of a 20-bp DNA duplex extended by 30-nt single-stranded tails (forked duplex). The forked DNA substrate was tagged with rhodamine fluorophore (carboxytetramethyl rhodamine, TAMRA) and BHQ-2 (Black Hole Quencher 2) dark quencher. Strand separation results in an increase in the fluorescence of TAMRA (excitation 525 nm, emission 598 nm). This substrate construct operates in a red-shifted region where very few compound library members have been noted to fluoresce (PubChem AIDs 593 and 594). An additional feature of the assay is the inclusion of 2.5 ug/ml poly (dIdC), to reduce interference by compounds such as DNA intercalators, a major source of false inhibitors.
Ian Hickson, University of Oxford
Opher Gileadi, Structural Genomics Consortium, University of Oxford
Screening Center PI: Austin, C.P.
Screening Center: NIH Chemical Genomics Center [NCGC]
Three uL of reaction buffer (25 mM Tris-HCl (pH 8.0), 5 mM NaCl, 2 mM MgCl2, 1mM DTT, 0.01% Tween- 20, and 2.5 ug/ml poly(dI-dC), including enzyme (50 nM BLM), were dispensed into a 1536-well Greiner black assay plate via solenoid-valve based nanoliter dispensers. Compounds (23 nl each in columns 5-48) and control (23 nl each in column 2 as dose-response) were transferred via a Kalypsys pintool equipped with a 1536-pin array. The plates were incubated for 15 min at room temperature, and then 1 ul of substrates (200 nM DNA and 2 mM ATP, final concentrations) was added to start the reaction. The plate was transferred into a ViewLux high-throughput CCD imager where the reaction progress was measured in a discontinuous kinetic mode (two reads spaced 2 hours apart, with intermediate room temperature incubation of the covered assay plate) by using standard red-fluorescence optics (excitation filter 525 nm, emission filter 598 nm). Enzyme-free and vehicle (DMSO) controls were included for signal normalization.
A general note: qHTS replaces the single test concentration by a dilution series.
Regarding `O=S(=O)(c1cccc2c(Cl)cccc12)N1CCCNCC1`, the Potency result was “inactive”.
As to `CC(=O)[C@H]1CCC2C3CC=C4C[C@@H](OS(=O)(=O)O)CC[C@]4(C)C3CC[C@@]21C` (stereo not given in full), the Potency result was “inactive”.
Take `Nc1ccc(-c2nc3ccc(-c4nc5ccc(N)cc5[nH]4)cc3[nH]2)cc1`: the Potency is 22.4 µM (active).
In the case of `O=C(O)C1CCNCC1`, the Potency result is “inactive”.
For the compound `O=C(OCCN1CCOCC1)C1(c2ccccc2)CCCCC1`, the Potency result was “inactive”.
Consider `O=C(c1ccc2c(c1)OCCO2)N1CCCCC1`, for which the Potency result was “inactive”.
As for `CCCCCCC/C=C\CCCCCCCCC(=O)O`, the Potency is 28.2 µM (active).
The result for `CCCCCCCCCCC/C=C\C(C)(C)/C=C\CCCC(=O)O` reads 25.1 µM (active); that for `CCN(CC)CCOC(=O)c1cc(Cl)c(N)cc1OC`, “inactive”.
As for `NC(Cc1cccc(-c2ccccc2CP(=O)(O)O)c1)C(=O)O` (stereo not given), the Potency entry is “inactive”.
Regarding `COc1cc(C(O)CO)ccc1O` (stereo not given), the Potency result is “inactive”.
For `Cn1ccnc1`, the Potency result is “inactive”.
The result for `CN1C2CCC1CC(OC(c1ccccc1)c1ccccc1)C2` (stereo not given) reads “inactive”; that for `COc1cc2c(CCNC(C)=O)c[nH]c2cc1O`, “inactive”; that for `COc1cc(N)c(Cl)cc1C(=O)OCCN1CCCCC1`, “inactive”.
Turning to `CCCn1c(=O)c2[nH]c(-c3ccc(S(=O)(=O)O)cc3)nc2n(CCC)c1=O`, the Potency entry was “inactive”.
Then `CCCCCC(O)CCCC(=O)O` (stereo not given), with “inactive”; and `CC(C)Cn1c(=O)n(C)c(=O)c2[nH]cnc21`, with “inactive”.
On to `Cn1cc(C(F)(F)F)nc1-c1ccc(OCC(O)CNCCOc2ccc(O)c(C(N)=O)c2)cc1` (stereo not given), for which the Potency entry was “inactive”.
Consider `CC(=O)NNC(=O)N1Cc2ccccc2Oc2ccc(Cl)cc21`, for which the Potency entry is “inactive”.
Turning to `COc1cccc(OC)c1OCCNCC1CSc2ccccc2O1` (stereo not given), the Potency entry was “inactive”.
The result for `c1ccc(C2CN3CCSC3=N2)cc1` (stereo not given) reads “inactive”; that for `CC(C)(C)NCC(O)COc1cccc2[nH]c(=O)[nH]c12` (stereo not given), “inactive”; that for `O=C(O)Cc1c[nH]c2ccc(O)cc12`, “inactive”.
Regarding `Cc1ccc([N+](=O)[O-])cc1S(=O)(=O)N(C)C`, the Potency result is “inactive”.
As to `N[C@@H](CS(=O)O)C(=O)O`, the Potency entry was “inactive”.
Then `Cn1c(=O)c2[nH]c(-c3ccc(S(=O)(=O)O)cc3)nc2n(C)c1=O`, with “inactive”.
As to `CNC(=O)c1cc2c(cn1)[nH]c1ccccc12`, the Potency result was “inactive”.
The result for `N[C@H](C(=O)O)[C@H]1C[C@@H]1C(=O)O` reads “inactive”; that for `NC(N)=[N+]1CCc2ccccc2C1`, “inactive”; that for `O=C(O)c1cc2cc(F)ccc2[nH]1`, “inactive”.
Regarding `CN1CCN(c2nc3cc(C(F)(F)F)ccc3n3cccc23)CC1`, the Potency result is “inactive”.
For the compound `CCCCC[C@H](CC(=O)NO)C(=O)N[C@H](C(=O)N1CCC[C@H]1CO)C(C)C`, the Potency result is “inactive”.
With `NCCCCN`, the Potency result is “inactive”.
Consider `Cc1nc(N=Nc2cc(S(=O)(=O)O)c3cc([N+](=O)[O-])cc(S(=O)(=O)O)c3c2)c(COP(=O)(O)O)c(C=O)c1O`, for which the Potency result is “inactive”.
Then `C=CC[C@H](N)C(=O)O`, with “inactive”.
The result for `N=C(N)c1ccc(N)cc1` reads “inactive”; that for `Nc1ccc(N2C(=O)c3ccccc3C2=O)c(Cl)c1`, “inactive”; that for `C[C@@H](NCCc1ccc(O)cc1)[C@@H](O)c1ccc(O)cc1`, “inactive”.
Regarding `CN[C@H](CC(=O)O)C(=O)O`, the Potency result is “inactive”.
